Consider 16 molecules from PubChem BioAssay (NCATS).

Assay in all cases: qHTS profiling for inhibitors of Plasmodium falciparum proliferation (AID 504749); also: nearly all actives have a fitted effect of over 60% in size
Common to all, as to conditions: P. falciparum in erythrocytes, SYBR Green DNA, 72 h; series mostly up to 28.7 µM
In general terms: In qHTS, concentration-response curves come from the screen itself.

The test system of one assay is CP286. The method in brief: (§1)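 P. falciparum-infected erythrocytes (0.3% parasitemia, 2.5% hematocrit) incubated with compound 72 h at 37 C, 5% CO2. Parasite DNA detected by SYBR Green after lysis, overnight at room temperature; normalised to 0.29 uM artemisinin and DMSO.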
The subject of a further assay is CP291. Put shortly:
as §1

The subject of the next assay is CP297. The method in brief:
as §1

In a further assay the test system is CP305. Put shortly:
as §1

The next assay deals with CP315. The method in brief: as §1
The next assay has as its system CP325. The method in brief: as §1
Another assay has as its system CP329. Put shortly:
as §1

A further assay concerns CP335. The method in brief: as §1
For a further assay, the system named is DFO2036. The method in brief:
as §1

Another assay deals with DIV14. The method in brief: as §1
The next assay has as its system DIV17. The method in brief:
as §1

The next assay deals with DIV30. Put shortly:
as §1

The subject of a further assay is Dd2. The method in brief: as §1
The subject of another assay is ECU. Put shortly: as §1
The next assay has as its system FAB9. Put shortly: as §1
A further assay has as its system GB4. The method in brief:
as §1

A further assay has as its system HB3. The method in brief: as §1
In a further assay the test system is ICS. Put shortly: as §1
A further assay has as its system JCK. Put shortly: as §1
A further assay has as its system N140. The method in brief: as §1

Results filed as inconclusive are left out. Activity calls are given as the source filed them. Calls follow the shape of the dose curve; as a rule, active = well fitted inhibition curve with a large enough effect; inconclusive = small, poorly fitted or top-dose-only effect; inactive = flat fitted curve, though single readings scatter.
Potency is read from the fitted curve at half-maximal effect.

With `O=C(NCCN1CCOCC1)c1ccc(Cl)cc1`, the call with CP286, in the assay on CP291, in the assay with CP315, with CP325, in the assay with CP329 and in the assay with DFO2036 was inactive. Further, the molecule was called inactive in the assay on DIV30, in the assay with FAB9 and with JCK. In addition, the Potency entry with CP297, with CP305, with CP335, with DIV14, with DIV17 and in the assay with Dd2 was “inactive” throughout. In addition, the Potency entry with ECU, in the assay with GB4, with HB3, in the assay with ICS and in the assay with N140 was “inactive” each time.

Regarding `O=C1NCC2(CCN(CCc3ccccc3)CC2)O1`, the call in the assay on CP286, in the assay with CP291, in the assay on CP315, in the assay with CP325, in the assay on CP329 and in the assay with DFO2036 was inactive. The call with DIV30, in the assay with FAB9 and with JCK was inactive. The Potency result with CP297, in the assay on CP305, in the assay with CP335, in the assay with DIV14, with DIV17 and in the assay with Dd2 was “inactive” in each case. Moreover, the Potency result in the assay on ECU, in the assay on GB4, in the assay with HB3, in the assay on ICS and with N140 was “inactive” in each case.

Take `CC/C(=C(\c1ccccc1)c1ccc(OCCN(C)C)cc1)c1ccccc1`: the Potency result with CP297 and with HB3 was “inactive” in each case. Further, the result with CP315, in the assay with CP329, in the assay on DFO2036, in the assay on FAB9 and in the assay on JCK was inactive. Besides, the Potency in the assay with DIV14 was 13.5 µM (active); with GB4, 10.7 µM (active); with ICS it was 12.6 µM (active).

Take `NCCS`: the molecule was called inactive with CP286, in the assay on CP291, with CP315, in the assay on CP325, in the assay with CP329 and in the assay with DFO2036. The outcome with DIV30, in the assay with FAB9 and with JCK was inactive. The Potency entry in the assay with CP297, in the assay with CP305, with CP335, with DIV14, with DIV17 and with Dd2 was “inactive” throughout. Further, the Potency entry in the assay on ECU, in the assay with GB4, in the assay with HB3, with ICS and with N140 was “inactive” throughout.

`Cc1cnc(C(=O)O)c[n+]1[O-]`: the call in the assay on CP286, in the assay on CP291, with CP315, with CP325, in the assay with CP329 and in the assay with DFO2036 was inactive. The result in the assay with DIV30, in the assay with FAB9 and with JCK was inactive. Further, the Potency result in the assay with CP297, in the assay with CP305, in the assay with CP335, with DIV14, in the assay on DIV17 and with Dd2 was “inactive” each time. In addition, the Potency entry in the assay on ECU, in the assay on GB4, in the assay with HB3, in the assay with ICS and in the assay with N140 was “inactive” in each case.

Take `CCN1CCC[C@H]1CNC(=O)c1cc(S(N)(=O)=O)ccc1OC`: the molecule was classed as inactive with CP286, with CP291, in the assay with CP315, with CP325, in the assay with CP329 and in the assay on DFO2036. Also, the call with DIV30, in the assay with FAB9 and in the assay with JCK was inactive. Further, the Potency entry in the assay with CP297, with CP305, in the assay with CP335, with DIV14, with DIV17 and in the assay on Dd2 was “inactive” throughout. For the same molecule, the Potency result in the assay with ECU, with GB4, in the assay on HB3, in the assay with ICS and in the assay with N140 was “inactive” throughout.

With `O=C(O)Cc1cccc2ccccc12`, the molecule was classed as inactive with CP286, in the assay with CP291, with CP315, in the assay with CP325, in the assay with CP329 and in the assay on DFO2036. In addition, the outcome in the assay with DIV30, in the assay with FAB9 and in the assay on JCK was inactive. The Potency entry in the assay on CP297, in the assay on CP305, with DIV14, in the assay on DIV17, in the assay on Dd2 and with ECU was “inactive” in each case. Besides, the Potency entry with GB4, in the assay with HB3, in the assay on ICS and with N140 was “inactive” throughout.

Take `O=C1Nc2ccc(Cl)cc2C(C#CC2CC2)(C(F)(F)F)O1` (stereo unspecified): the outcome in the assay on CP286, in the assay on CP291, in the assay with CP315, in the assay on CP325, in the assay on CP329 and in the assay with DFO2036 was inactive. For the same molecule, the call with DIV30, in the assay on FAB9 and in the assay with JCK was inactive. The Potency result with CP305, in the assay on Dd2, with ECU, in the assay on HB3 and in the assay on N140 was “inactive” in each case.

For the molecule `NC(N)=Nc1nc(CSCC/C(N)=N/S(N)(=O)=O)cs1`, the molecule was classed as inactive in the assay with CP286, with CP291, with CP315, in the assay on CP325, with CP329 and with DFO2036. Also, the call in the assay with DIV30, in the assay on FAB9 and in the assay on JCK was inactive. Besides, the Potency entry in the assay with CP297, with CP305, in the assay with CP335, in the assay on DIV14, with DIV17 and in the assay on Dd2 was “inactive” throughout. Moreover, the Potency result with ECU, in the assay on GB4, with HB3, with ICS and in the assay with N140 was “inactive” each time.

Regarding `CN(C)CCC(c1ccccc1)c1ccccn1` (stereo unspecified), the result in the assay on CP286, in the assay on CP315, with CP325, with DFO2036, in the assay on FAB9 and in the assay with JCK was inactive. For the same molecule, the Potency in the assay with CP335 is 7.57 µM (active); in the assay with DIV14 it was 6.75 µM (active); in the assay with DIV17, 9.53 µM (active); in the assay on GB4 it was 7.57 µM (active). Also, the Potency entry in the assay on Dd2, in the assay with ECU, in the assay with HB3, with ICS and in the assay with N140 was “inactive” each time.

For `COc1ccccc1N1CCN(CCCNc2cc(=O)n(C)c(=O)n2C)CC1`, the outcome in the assay on CP286, in the assay on CP291, with CP315, with CP325, in the assay with CP329 and in the assay on DFO2036 was inactive. Moreover, the call in the assay on DIV30, in the assay on FAB9 and with JCK was inactive. For the same molecule, the Potency entry in the assay on CP297, in the assay with CP305, in the assay with CP335, in the assay on DIV14, with DIV17 and in the assay with Dd2 was “inactive” in each case. Further, the Potency result in the assay on ECU, with GB4, in the assay on HB3, in the assay on ICS and in the assay on N140 was “inactive” in each case.

As for `CCCNC(=O)NS(=O)(=O)c1ccc(Cl)cc1`, the molecule was called inactive in the assay on CP286, with CP291, in the assay on CP315, in the assay on CP325, in the assay on CP329 and in the assay with DFO2036. For the same molecule, the molecule was called inactive with DIV30, in the assay on FAB9 and with JCK. Further, the Potency entry in the assay with CP297, in the assay on CP305, with CP335, with DIV14, with DIV17 and in the assay on Dd2 was “inactive” throughout. Also, the Potency entry with ECU, in the assay on GB4, in the assay on HB3, in the assay on ICS and with N140 was “inactive” each time.

As for `CC(=O)CCCCn1c(=O)c2c(ncn2C)n(C)c1=O`, the result with CP286, in the assay on CP291, in the assay on CP315, in the assay on CP325, in the assay with CP329 and in the assay on DFO2036 was inactive. Besides, the call in the assay with DIV30, in the assay with FAB9 and in the assay on JCK was inactive. Also, the Potency entry in the assay on CP297, with CP305, in the assay with CP335, in the assay on DIV14, in the assay with DIV17 and with Dd2 was “inactive” each time. For the same molecule, the Potency entry with ECU, in the assay with GB4, in the assay on HB3, in the assay on ICS and in the assay with N140 was “inactive” each time.

For the molecule `O=c1[nH]cnc2c1ncn2[C@H]1CC[C@@H](CO)O1`, the molecule was classed as inactive in the assay with CP286, with CP291, with CP315, with CP325, in the assay with CP329 and in the assay with DFO2036. In addition, the call in the assay on DIV30, in the assay with FAB9 and in the assay with JCK was inactive. In addition, the Potency entry with CP297, in the assay with CP305, in the assay with CP335, with DIV14, in the assay on Dd2 and in the assay with ECU was “inactive” throughout. Also, in the assay on N140, the Potency entry is “inactive”. Moreover, the Potency in the assay with ICS was 10 µM (active).

With `CC1(C)O[C@H]2C[C@@H]3[C@H]4CCC5=CC(=O)C=C[C@]5(C)[C@@]4(F)[C@@H](O)C[C@]3(C)[C@]2(C(=O)CO)O1`, the molecule was called inactive in the assay with CP286, in the assay on CP291, in the assay on CP315, with CP325, in the assay with CP329 and in the assay on DFO2036. Besides, the result in the assay on FAB9 and in the assay on JCK was inactive. In addition, the Potency entry with CP305, in the assay on CP335, in the assay with DIV17, with Dd2, with ECU and in the assay with GB4 was “inactive” in each case. Also, the Potency result with HB3 and with N140 was “inactive” each time.

Regarding `C[N+](C)(C)CCCCCC[N+](C)(C)C`, the call in the assay on CP286, in the assay with CP291, with CP315, in the assay on CP325, in the assay on CP329 and with DFO2036 was inactive. The molecule was classed as inactive in the assay with DIV30, in the assay with FAB9 and in the assay with JCK. Moreover, the Potency entry with CP297, in the assay on CP305, with CP335, in the assay on DIV14, with DIV17 and in the assay with Dd2 was “inactive” each time. For the same molecule, the Potency result in the assay on ECU, in the assay with GB4, in the assay with HB3, in the assay on ICS and with N140 was “inactive” in each case.
